# nsP2pro inh: blocks chikungunya virus nsP2 protease peptide cleavage; Potency, µM (highest dose often 24.9 µM), for the others: top-dose activity change, negative = inhibition, most hits filed as inhibitors; 31,000 tested, 1.1% active; Q8JUX6; FRET peptide cleavage, nsP2pro, fluorescence 1 h; AID 1964107; note: nearly all actives have a fitted effect of over 60% in size
#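 Purified recombinant nsP2pro (150 nM final) in 10 mM Tris-HCl pH 8.0 with 0.01% Tween 20 was preincubated 15 min at room temperature with compound (7 concentrations, up to 25 uM). FRET peptide 2 substrate (2.5 uM final) was then added; fluorescence was read after 1 h.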
# nsP2 cell sec: cell-based CHIKV nsP2 protease inhibition, secondary. shares compounds with nsP2pro inh. cell-based CHIKV nsP2 protease reporter assay. Potency, µM (titrated, usually from 51.1 µM), for inactives: at the top dose activity change, negative = inhibition, hits mostly inhibitors. 450 tested, 10% active. AID 1964100; note: nearly all actives have a fitted effect of over 70% in size
# CHIKV NSP2 FL: selectivity test for CHIKV nsP2 protease inhibitors: full-length NSP2; Full-length CHIKV NSP2 protease enzymatic counterscreen; shares compounds with nsP2pro inh; Potency, µM (highest dose often 50.7 µM), for inactives: at the highest dose activity change, negative = inhibition, most hits filed as inhibitors; 410 tested, 39% active; note: nearly all actives have a fitted effect of over 65% in size
# Furin counter: selectivity counter-screen for CHIKV nsP2 protease inhibitors: human furin | shares compounds with nsP2pro inh | Recombinant human furin enzymatic counterscreen, fluorogenic substrate | Potency, µM (titrated, usually from 50.6 µM), inactives show at the top dose activity change, negative = inhibition, most hits filed as inhibitors | 410 tested, 6% active | AID 1964102
# Target sequence (P09958 whole entry, looked up): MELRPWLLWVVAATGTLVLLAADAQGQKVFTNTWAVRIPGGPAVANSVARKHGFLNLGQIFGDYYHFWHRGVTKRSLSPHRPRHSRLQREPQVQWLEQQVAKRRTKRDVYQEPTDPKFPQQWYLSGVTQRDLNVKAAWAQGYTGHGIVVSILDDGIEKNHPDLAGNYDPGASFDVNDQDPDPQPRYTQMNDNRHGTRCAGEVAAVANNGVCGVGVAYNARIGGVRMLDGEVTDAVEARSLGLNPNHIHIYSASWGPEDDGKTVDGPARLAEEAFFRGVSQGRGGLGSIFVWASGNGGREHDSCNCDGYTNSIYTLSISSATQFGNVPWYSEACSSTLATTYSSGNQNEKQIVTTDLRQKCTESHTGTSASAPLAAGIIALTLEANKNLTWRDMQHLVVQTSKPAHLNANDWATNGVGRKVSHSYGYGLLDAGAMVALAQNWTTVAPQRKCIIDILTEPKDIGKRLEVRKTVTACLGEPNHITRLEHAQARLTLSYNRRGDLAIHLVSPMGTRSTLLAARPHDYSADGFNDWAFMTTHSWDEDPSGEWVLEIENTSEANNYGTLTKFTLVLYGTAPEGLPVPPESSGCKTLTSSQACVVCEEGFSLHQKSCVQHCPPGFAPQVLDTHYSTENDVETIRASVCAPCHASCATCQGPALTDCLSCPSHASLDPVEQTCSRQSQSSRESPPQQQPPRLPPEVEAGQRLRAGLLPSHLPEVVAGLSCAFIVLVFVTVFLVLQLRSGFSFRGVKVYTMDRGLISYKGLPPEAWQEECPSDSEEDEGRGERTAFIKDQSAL
# NS23 peptide cs: selectivity test for CHIKV nsP2 protease inhibitors: endogenous NS2/3 peptide. shares compounds with nsP2pro inh. Purified CHIKV nsP2 protease, endogenous NS2/3 peptide cleavage. Potency, µM (highest dose often 51 µM), without a hit: top-dose activity change, negative = inhibition, actives largely listed as inhibitors. 410 tested, 34% active. AID 1964103; note: nearly all actives have a fitted effect of over 55% in size
# Papain cs: selectivity counter-screen for CHIKV nsP2 protease inhibitors: papain. purified papain protease activity, enzymatic inhibition. Potency, µM (doses to about 51 µM), inactives show at the top dose activity change, negative = inhibition, most hits filed as inhibitors. shares compounds with nsP2pro inh. AID 1964104. 410 tested, 5% active
# nsP2pro conf qHTS: CHIKV nsP2 protease inhibition, confirmatory qHTS. 410 tested, 43% active. CHIKV nsP2 protease enzymatic activity, qHTS. shares compounds with nsP2pro inh. Potency, µM (doses to about 25.5 µM), for the others: top-dose activity change, negative = inhibition, usual class: inhibitors; note: nearly all actives have a fitted effect of over 75% in size
# HCV NS3 4A cs: HCV NS3/4A protease inhibition, counterscreen; shares compounds with nsP2pro inh; HCV NS3/4A protease biochemical counterscreen; Potency, µM (top dose mostly 50.9 µM), hits mostly inhibitors; 410 tested, 20% active; AID 1964106; note: nearly all actives have a fitted effect of over 55% in size
# Starred values were filed as active, the others as inactive; i = inactive; u = inconclusive; [ ] = dose if it differs, or a comment. The sample as a whole holds a higher share of hits than the screen did. Calls come from the whole dose curve. % is set by controls: 0 for no effect and ±100 for the full control effect; potency is the fitted concentration of half-maximal effect.
SMILES,nsP2pro inh,others
O=C(/C=C/c1ccc(O)c2c1[C@H](C(=O)O)[C@@H](c1ccc(O)c(O)c1)O2)O[C@H](Cc1ccc(O)c(O)c1)C(=O)O,87%,
C[C@H](NCCc1ccc(O)cc1)[C@H](O)c1ccc(O)cc1,-1%,
CC(C)CN1CCN(C(=O)CC2CCN(S(C)(=O)=O)C2)CC1 (stereo not drawn),0%,
O=S(=O)(Cl)c1ccc(-c2ccccc2)cc1,-10%,
N#Cc1ccc(Nc2ncc(-c3cccc4ccccc34)o2)cc1,-2%,
COc1ccc(NC(=S)N2CCN(c3cccc(C(F)(F)F)c3)CC2)nc1,-13%,
S=C(Nc1cc(Cl)ccn1)N1CCN(c2cccc(Cl)c2Cl)CC1,i,
COCCN1CCC(C(=O)N2CCn3nc(Cc4ccccc4)cc3C2)C1 (stereo not drawn),i,
COc1ccc(NC(=O)[C@@H]2C[C@H](c3ccc(F)cc3)N(Cc3ccccc3Cl)C2)cn1,3%[39.2 µM],
CN(CC1CCCO1)c1ncnc2ccc(-c3ccc4c(c3)OCO4)cc12 (stereo not drawn),i,
CC(C)=CCC[C@](C)(OC1OC(COC2OCC(O)C(O)C2O)C(O)C(O)C1O)[C@H]1CC[C@]2(C)[C@@H]1[C@H](O)C[C@@H]1[C@@]3(C)CC[C@H](OC4OC(CO)C(O)C(O)C4OC4OC(CO)C(O)C(O)C4O)C(C)(C)[C@@H]3CC[C@]12C (stereo partly drawn),-12%[10 µM],
CC(=O)N1CCC(C(=O)N(CCCN2CCC(Cc3ccc(C(N)=O)cc3)CC2)c2ccc(C)c(Cl)c2)CC1,-20%,
C/C(=C(\CCOP(=O)(O)O)SC(=O)c1ccccc1)N(C=O)Cc1cnc(C)nc1N,-8%[2.68 µM],
O=C(O)C(O)C(O)C(=O)O (stereo not drawn),-6%,
COc1cccc(CNc2ccc(S(=O)(=O)Nc3ccccn3)cc2)c1O,i,
COc1ccc(-n2nc(C)c([C@@H]3C=C[C@@H](NC(=S)NCC(C)C)C3)c2C)cc1,44%[39.2 µM],
O=CN1C(=O)CC/C1=C\c1ccc2c(c1)OCO2,-4%,
Cc1ccc(-c2nc3ccccn3c2Nc2ccc3c(c2)OCO3)o1,-7%,
Cc1ccc(-c2ccc(=O)n(CC(=O)NCCc3ccc(O)cc3)n2)cc1,4%,
Cc1nnc(-c2cnn(C)c2N)n1CCc1ccccc1,-13%,
Oc1ccc(C2COc3cc(O)ccc3C2)cc1 (stereo not drawn),-15%,
CC(=O)Nc1ccc(S(=O)(=O)Nc2cccc3cccnc23)cc1,i,
CCCC(=O)OC[C@@H](OC(=O)CCC)[C@@H](OC(=O)CCC)[C@H](Cn1c2nc(=O)[nH]c(=O)c-2nc2cc(C)c(C)cc21)OC(=O)CCC,0.7µM*,nsP2 cell sec=25%;CHIKV NSP2 FL=17%;Furin counter=-12%;NS23 peptide cs=2%;Papain cs=u;nsP2pro conf qHTS=-4%;HCV NS3 4A cs=i
Cc1cc(-c2cnc(Nc3ccc(F)cc3)c3c2CCO3)ccn1,-23%[39.2 µM],
CC(=O)OC1CCC2(C)C(=CCC3C2CCC2(C)C(c4cccnc4)=CCC32)C1 (stereo not drawn),-6%,
SMILES,nsP2pro inh,others
Clc1ccc(CCCOCCCN2CCCCC2)cc1,-4%,
Cc1coc2c1C(=O)C(=O)c1c-2ccc2c(C)cccc12,u,nsP2 cell sec=-2%;CHIKV NSP2 FL=u;Furin counter=-13%;NS23 peptide cs=u;Papain cs=u;nsP2pro conf qHTS=u;HCV NS3 4A cs=i
NC(=O)[C@@H]1CC[C@@H]2CN1C(=O)N2OS(=O)(=O)O,-8%,
COc1nccc(-c2nc(Nc3ccc(F)c(F)c3)c3ccccc3n2)c1OC,i,
Cc1c2cc(c(C(=O)O)c1C)OC1OC(C(O)C(O)C1O)C(O)C(O)C1OC(O2)C(O)C(O)C1O (stereo not drawn),-15%[10 µM],
Cc1cccc(C(=O)Nc2ccc(N3CCN(c4ccc(F)cc4)CC3)c(C(=O)O)c2)c1,u,nsP2 cell sec=50%;CHIKV NSP2 FL=7.3µM*;Furin counter=-23%;NS23 peptide cs=16µM*;Papain cs=-3%;nsP2pro conf qHTS=9µM*;HCV NS3 4A cs=4.1µM*
COc1cc(-c2onc(C)c2C(=O)NCCCOC(C)C)cc(OC)c1OC,0%,
CCOC(=O)C1CCN(c2ccc(NCc3ccc(-c4ccc(C#N)cc4)o3)cc2)CC1,4.5µM*,nsP2 cell sec=21µM*;CHIKV NSP2 FL=u;Furin counter=-9%;NS23 peptide cs=u;Papain cs=-16%;nsP2pro conf qHTS=-20%;HCV NS3 4A cs=3.7µM*
O=C(c1ccc2c(c1)ncn2-c1ccc(C(F)(F)F)cc1)N1CCCCC1,i,
CO[C@@H](Cc1ccc(OCCc2nc(-c3ccccc3)oc2C)c2ccsc12)C(=O)O,9.9µM*,nsP2 cell sec=21%;CHIKV NSP2 FL=0%;Furin counter=-6%;NS23 peptide cs=i;Papain cs=u;nsP2pro conf qHTS=u;HCV NS3 4A cs=i
COc1ccc(S(=O)(=O)Nc2cnccc2C(=O)Nc2nc(-c3ccccc3)cs2)cc1,0%,
O[C@@H]1C[C@@H](c2nc(Cc3ccc(F)cc3Cl)no2)N(Cc2ccc(OC(F)(F)F)cc2)C1,i,
CN1CCC(N2CC[C@H](c3nc4ccc(C(F)(F)F)cc4[nH]3)C2)CC1,i,
COc1ccc(CNc2nc(-c3ccco3)nn2S(=O)(=O)c2ccc3ccccc3c2)cc1OC,u,nsP2 cell sec=15%
CCCCCCCCCC(=O)O,-16%,
CN1CCN(c2ccc(Nc3nc(-c4ccncc4)nc4ccccc34)cc2F)CC1,3%,
Cc1cc(C)nc(NC(=S)N2CCN(c3ccc(N4CCCC4)nn3)CC2)c1,-5%,
C(#Cc1nc2ncccc2nc1OCCN1CCCC1)c1ccccc1,7µM*,nsP2 cell sec=u;CHIKV NSP2 FL=18µM*;Furin counter=23µM*;NS23 peptide cs=16µM*;Papain cs=98%;nsP2pro conf qHTS=8µM*;HCV NS3 4A cs=i
O=C(Nc1ccc(Cl)c(Cl)c1)N1CCN(c2ccncc2)CC1,i,
C[C@@H]1O[C@@H](O[C@H]2[C@@H]3C=CO[C@@H](O[C@@H]4O[C@H](CO)[C@@H](O)[C@H](O)[C@H]4O)[C@@H]3[C@@]3(CO)O[C@@H]23)[C@H](OC(=O)/C=C/c2ccccc2)[C@H](O)[C@H]1O,23%[10 µM],
Cc1noc(C)c1-c1cc2c(cc(C)n2CCN(C)C)c(Nc2ccncn2)n1,i,
Fc1cc(Nc2nc(-c3ccncc3)nc3ccccc23)ccc1-c1cccc(OC(F)(F)F)c1,3%,
